# Results from PubChem BioAssay (NCI).
# The panel holds about 83,000 compounds, 20% with a hit somewhere; the sample as a whole holds those more often.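 The endpoint reported here, percent growth, reads 100 for growth as untreated, 0 for no net growth and -100 for all cells dead.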 Unmarked numbers belong to inactive results. Calls of active or inactive are those of the source. The calls were made as follows: active = growth percent below 10; inactive = the rest.
# Experiments:
# Test in all cases: NCI-60 one-dose screen, 48 h (100 = growth as untreated, 0 = no growth, -100 = all killed)
# Settings in all cases: 10 µM unless noted
# NCI-H226 lung = test system: NCI-H226 lung
# NCI-H322M lung = test system: NCI-H322M lung
# HOP-62 NSCLC = test system: HOP-62 NSCLC
# NCI-H460 lung = test system: NCI-H460 lung
# HOP-92 NSCLC = test system: HOP-92 NSCLC
# NCI-H522 lung = test system: NCI-H522 lung
# A549/ATCC NSCLC = test system: A549/ATCC NSCLC
# 786-0 renal = test system: 786-0 renal
# COLO 205 colon = test system: COLO 205 colon
SMILES,growth (NCI-H226 lung),growth (NCI-H322M lung),growth (HOP-62 NSCLC),growth (NCI-H460 lung),growth (HOP-92 NSCLC),growth (NCI-H522 lung),growth (A549/ATCC NSCLC),growth (786-0 renal),growth (COLO 205 colon)
CCCCn1c2cc(OCc3cn(-c4ccc(Cl)cc4)nn3)ccc2c2ccnc(C)c21,52.3%,56.6%,41.2%,21.5%,36.9%,24.2%,42.1%,-10.3% (active),21.9%
Nc1cc(N)nc(SCC(=O)O)n1,103%,102%,104%,106%,97.3%,79.7%,88%,99.1%,114%
Nc1c(C(=O)Nc2ccccn2)sc2nc3c(cc12)C(=O)CCC3,74.7%,43.6%,40.6%,6.33% (active),,12%,18%,35.4%,7.57% (active)
C=C1C(=O)O[C@H]2[C@H]1CC/C(COC(=O)Nc1nc3ccccc3[nH]1)=C\CC[C@@]1(C)O[C@@H]21,79.8%,105%,89.9%,91.4%,50.4%,-27.2% (active),95.5%,80%,17.3%
COc1cc(-c2csc(NC(=O)Nc3ccc(Cl)cc3)n2)cc(OC)c1OC,32.6%,64.8%,38.5%,24.9%,7.26% (active),3.25% (active),17.8%,47.5%,13.2%
COc1ccc2nc(-c3ccc(Cl)cc3)cc(C(=O)N3N=C(c4ccc(N)cc4)CC3c3ccccc3)c2c1 (centres undefined),63.8%,54%,42.5%,25.5%,58.9%,34.7%,46.9%,31.8%,42.3%
Nc1ccccc1NC(=O)c1ccc(CSc2nc(N3CCOCC3)c3cccn3n2)cc1,6.52% (active),22%,15.5%,15.3%,-6.72% (active),-50.3% (active),11.8%,17.3%,-29% (active)
C=C1C(=O)O[C@H]2[C@H]1CC/C(COC(=O)c1cc3ccccc3o1)=C\CC[C@@]1(C)O[C@@H]21,45.6%,78.1%,42.7%,42.2%,-52.7% (active),-58.2% (active),51.4%,-19.1% (active),-65.6% (active)
CC(=O)Oc1c2c(nc3c1c1ccccc1n3Cc1ccccc1)-c1ccccc1C2,85.9%,92.2%,79.7%,98.2%,90.5%,51%,85.7%,91.8%,97.9%
COc1cc(C2=NNC(c3ccc(N(C)C)cc3)C2)cc(OC)c1OC (centres undefined),62.2%,46.2%,36.4%,10.5%,29.2%,-6.25% (active),24.5%,23%,5.74% (active)
CCCCn1c(=O)c(/C=C/C(=O)/C=C/c2cc3ccccc3n(CCCC)c2=O)cc2ccccc21,-22.8% (active),49.6%,49%,5.91% (active),64.4%,5.74% (active),-0.936% (active),-63% (active),-22% (active)
CC(=O)OCC1SC(OC(C)=O)C(NC(=O)/C=C/CCl)C(OC(C)=O)C1OC(C)=O (centres undefined),103%,109%,117%,102%,105%,-9.03% (active),89.1%,124%,107%
Cc1nnc(/N=C2\NC(=O)/C(=C/c3ccc(N(C)C)cc3)S2)s1,89.2%,85.5%,65.8%,33.2%,85.1%,2.45% (active),63.5%,76.8%,98.7%
O=C1Nc2ccccc2C12C=C(c1ccccc1)Nc1c2c(-c2ccccc2)nn1-c1ccccc1 (centres undefined),96.9%,82.7%,81.4%,36.5%,66.4%,69.4%,44.8%,80.6%,80.8%
CCOC(=O)C1=C(C)n2nc(CC#N)c(C#N)c2NC1c1ccc(CC)cc1 (centres undefined),87.6%,85.6%,81.7%,104%,85.9%,85.5%,96.5%,106%,97.8%
COc1cc(-c2csc(NC(=O)Nc3cc(Cl)cc(Cl)c3)n2)cc(OC)c1OC,27.5%,-42.1% (active),-64.8% (active),-61.6% (active),-14.3% (active),37.5%,-45.9% (active),-29.2% (active),5.56% (active)
N#CC(C#N)=C1NC(c2ccccc2)=C(c2ccccc2)C(c2ccccc2Cl)=C1C#N,108%,107%,109%,111%,109%,85.5%,84%,97.6%,123%
COC(=O)/C=C1\SC(=Nc2ccc(C(F)(F)F)cc2)N(CCc2c[nH]c3ccccc23)C1=O,-62.7% (active),-11% (active),-64.2% (active),-47.4% (active),-48.7% (active),-65% (active),3.32% (active),-74.1% (active),-62.9% (active)
c1ccc2nc(N3CCOCC3)c(N3CCCCC3)nc2c1,95.8%,95.9%,94.1%,105%,84.5%,85.3%,96.9%,102%,110%
O=C(CCl)N1CCCc2ccccc21,101%,94%,107%,99.3%,97.2%,96.8%,109%,104%,108%
